Source: PubChem BioAssay AID1851 (National Center for Advancing Translational Sciences (NCATS), 2009)
Where “and” joins values, the source holds several entries; their conditions need not be identical. Equal entries are not always repeated. In all, about 16,000 compounds went through this assay and about 5,800 (36%) were called active. About 23% were inconclusive and are not listed. Calls come from the whole dose curve; as a rule, active = well fitted curve in the direction sought with a large enough effect; inconclusive = small, poorly fitted or top-dose-only effect, or effect the other way; inactive = no such curve, though single readings can be large or run the other way. Some of the results follow. Where a structure was tested more than once in an assay, its records may differ in their call.

Target: Cytochrome P450 2C19 (Homo sapiens) (UniProt P33261)
Sequence (P33261 whole entry, looked up): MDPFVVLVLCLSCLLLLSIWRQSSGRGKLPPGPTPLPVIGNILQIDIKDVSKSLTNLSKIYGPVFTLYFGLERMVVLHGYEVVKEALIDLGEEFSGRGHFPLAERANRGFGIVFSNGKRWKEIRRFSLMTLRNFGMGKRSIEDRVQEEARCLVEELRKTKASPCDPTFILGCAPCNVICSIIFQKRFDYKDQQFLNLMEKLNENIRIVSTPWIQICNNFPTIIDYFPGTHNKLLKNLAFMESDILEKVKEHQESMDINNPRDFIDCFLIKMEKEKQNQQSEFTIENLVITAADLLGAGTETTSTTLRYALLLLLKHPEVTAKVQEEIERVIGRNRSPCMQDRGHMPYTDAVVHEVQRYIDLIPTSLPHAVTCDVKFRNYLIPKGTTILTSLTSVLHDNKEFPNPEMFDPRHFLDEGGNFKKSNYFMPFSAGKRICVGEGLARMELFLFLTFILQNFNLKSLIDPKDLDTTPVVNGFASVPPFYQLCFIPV
Assay: Cytochrome panel assay with activity outcomes
Conditions: recombinant CYP, pro-luciferin dealkylation, luminescence, p450-cyp2c19; series mostly up to 57.1 µM; activity, negative = inhibition: at the top concentration
% is set by controls: 0 for no effect and ±100 for the full control effect.

| Compound | AC50 | activity, negative = inhibition |
| --- | --- | --- |
| CC(=O)C=NCC(=O)O | – | -14.5% [at 11.4 µM] (inactive) |
| Cc1nc2cnc(N(C)C)nc2n(-c2ccccc2)c1=O | – | 5.33% (inactive) |
| C[C@]12CC[C@H]3c4ccc(O)cc4CC[C@@H]3[C@H]1C/C(=N/O)[C@H]2O | – | 27.1% [at 11.4 µM] (inactive) |
| O=c1c(-c2ccccc2)nc2cnc(N3CCOCC3)nc2n1-c1ccccc1 | – | -17.9% (inactive) |
| CC(=O)OC[C@@H]1O[C@H](CCO/N=C(\C)CCC(=O)OC[C@@H]2O[C@H](C#Cc3ccccc3)C=C[C@@H]2Oc2ccc(C)cc2)C=C[C@@H]1OC(C)=O | – | -44.9% [at 11.4 µM] (inactive) |
| CCOc1ccc(OCCOCCN2CCc3ccccc3C2)cc1 | 14.1 µM (active) | – |
| CC(C)C(O)(C#CCN1CCCC1)c1ccccc1 (stereo not given) | 10 µM (active) | – |
| Cc1ccc(C(=O)NC(=S)NCC(=O)c2ccccc2)cc1 | – | -26.2% (inactive) |
| CCCC[C@@H]1C[C@H]1C(NC(=O)c1ccco1)c1ccc(C(=O)OC)cc1 (stereo not given in full) | 1 µM (active) | – |
| c1ccc(-c2nc(N3CCCCCC3)nc(-n3ccnc3)n2)cc1 | 2 µM (active) | – |
| O=C1c2ccccc2C(=O)N1C[C@]1(C(=O)O)NCCS1(=O)=O | – | -9.77% [at 11.4 µM] (inactive) |
| Cc1cc(N2CCOCC2)ccc1/C=C1\SC(=O)N(C(C)C)C1=O | 10 µM (active) | – |
| COc1cccc(-c2nc(NCc3cccnc3)c3ccccc3n2)c1 | 25.1 µM (active) | – |
| C=CCNC(=S)N1CCN(c2ncc3c(=O)c(C(=O)O)cn(CC)c3n2)CC1 | – | -24.5% (inactive) |
| CC(=O)Nc1ccc2c(c1)OCCOCCOc1cc(NC(C)=O)ccc1OCCOCCOCCO2 | – | -22.4% (inactive) |
| COc1ccccc1CNc1ccnc(-c2ccoc2)n1 | 7.94 µM (active) | – |
| COc1ccc(N2C(=O)CCC(C(=O)O)C2c2ccc(F)cc2)cc1 (stereo not given) | – | 0.032% (inactive) |
| CCCCCCCCCCCCC(=O)N1CCCC[C@H]1CNC(=O)[C@@H](N)CCCCN | 7.94 µM (active) | – |
| COc1ccc(NC(=O)N2CC3(CCN(S(=O)(=O)c4ccccc4)CC3)C2)cc1 | – | -20.5% (inactive) |
| COC(=O)CSc1ccc(C#N)c(SCC(=O)OC)c1 | 11.2 µM (active) | – |
| Cc1cc(C)c(Cn2cnc(-c3ccc([N+](=O)[O-])cc3)c2)c(C)c1 | 3.16 µM (active) | – |
| O=C(Nc1ccc2oc(=O)c(C(=O)O)cc2c1)Oc1ccccc1 | – | 18.7% [at 11.4 µM] (inactive) |
| O=[N+]([O-])c1ccc(Nc2nc(N/N=C\c3ccc4c(c3)OCO4)nc(N3CCCCC3)n2)cc1 | 2.24 µM (active) | – |
| O=C1[C@H]2[C@H]3[C@H](O)[C@H](O)C/C(=N/OC[C@@H](O)COCc4ccco4)[C@H]3CC[C@@H]2C(=O)N1Cc1ccc2c(c1)OCO2 | – | 4.07% [at 11.4 µM] (inactive) |

| Compound | AC50 | activity, negative = inhibition |
| --- | --- | --- |
| CCn1c2ccccc2c2cc(NC(=O)C/C(C)=N/NC(=O)c3ccccc3N)ccc21 | 2.24 µM (active) | – |
| CC(C)c1ccc(OCc2ccc(C(=O)N3CCN(c4ccccn4)CC3)cc2)cc1 | 11.2 µM (active) | – |
| CCC(=O)NC(=S)Nc1ccc(S(=O)(=O)NC(C)=O)cc1 | – | -19.2% (inactive) |
| O=c1c(CCc2ccccc2)nc2cncnc2n1-c1ccccc1 | 10 µM (active) | – |
| CC(=O)C[C@H](c1ccc([N+](=O)[O-])cc1)c1c(O)c2ccccc2oc1=O | – | -43.1% [at 25.6 µM] (inactive) |
| COc1cccc(Cn2c(=O)c(-c3ccc(Cl)cc3)nc3cnc(N4CCN(C)CC4)nc32)c1 | – | 61.1% (inactive) |
| CN(C)CCC[C@@]1(c2ccc(F)cc2)OCc2cc(C#N)ccc21 | inactive and 3.16 µM (active) | – |
| COc1cccc([C@@H]2Oc3ccc(OC)cc3/C(=N/O[C@@H](C)c3cn([C@H]4COC[C@H]4O)nn3)[C@@H]2O)c1 | – | -35.4% [at 11.4 µM] (inactive) |
| N[C@H](C(=O)O)[C@@H]1[C@@H](C(=O)O)C1(F)F | – | -41.1% (inactive) |
| CNC(=S)N1CCN(c2cccc(OC)c2)CC1 | 7.08 µM (active) | – |
| Cc1cccc(N(C)C(=S)Oc2ccc3ccccc3c2)c1 | 0.1 µM (active) | – |
| COc1cccc(Nc2ncc3nc(C)c(=O)n(C4CC4)c3n2)c1 | – | -10.3% (inactive) |
| O=C(O)c1cccnc1 | – | 6.1% [at 25.6 µM] (inactive) |
| COC(=O)[C@@]1(Cc2ccc(F)cc2)[C@H]2c3cc(C(=O)N(C)C)n(Cc4ccc(C)o4)c3C[C@H]2CN1C(=O)c1ccccc1 | 15.8 µM (active) | – |
| CCNc1ncc2nc(C)c(=O)n(Cc3cccs3)c2n1 | – | -27.9% (inactive) |
| N#CCCn1c(=O)cnc2cnc(Oc3ccccc3)nc21 | – | -18.7% (inactive) |
| COCCNc1nc(-c2ccccc2OC)nc2ccccc12 | – | -35% (inactive) |
| Fc1ccc(Nc2ccnc(-c3ccc4c(c3)OCO4)n2)cc1 | 2 µM (active) | – |
| CC(C)Cn1c(SCC(=O)c2c(N)n(C)c(=O)n(C)c2=O)nc2ccccc21 | 7.94 µM (active) | – |
| CC1CCN(c2ccc(/C=N/n3nnnc3N)cc2[N+](=O)[O-])CC1 | – | -38.1% (inactive) |
| O=C(O)c1cccnc1C(=O)O | – | -5.23% (inactive) |
| CC(=O)NNc1cccc(Cl)n1 | – | 11.9% (inactive) |
| Cc1csc(NC(=O)Cc2c[nH]c3ccccc23)n1 | 7.08 µM (active) | – |
| CCNc1ncc2nc(-c3cn(C)c4ccccc34)c(=O)n(-c3ccccc3)c2n1 | – | -27.1% (inactive) |

| Compound | AC50 | activity, negative = inhibition |
| --- | --- | --- |
| CCOc1cccc(CNCCNC(=O)c2nonc2N)c1 | 15.8 µM (active) | – |
| COC(=O)[C@@]1(Cc2ccccc2)[C@H]2c3cc(C(=O)N4CCCC4)n(CCc4ccccn4)c3C[C@H]2CN1C(=O)c1ccccc1 | 25.1 µM (active) | – |
| O=C(O)c1cc(C(=O)O)nc(C(=O)O)c1 | – | 3.49% [at 11.4 µM] (inactive) |
| CCc1ccc(C(C(=O)NCc2ccc(OC)cc2)N(CCOC)C(=O)Cc2cccs2)cc1 (stereo not given) | 5.62 µM (active) | – |
| CSCCC(NC=C1C(=O)OC(C)(C)OC1=O)C(=O)O (stereo not given) | inactive | – |
| CS(=O)(=O)N1CCC[C@@]2(CCN(C(=O)Nc3cccc(F)c3)C2)C1 | inactive | – |
| Cc1ccc(C(=N)c2ccccc2Cc2cccc3ccccc23)c2ccccc12 | 1.26 µM (active) | – |
| CCOC(=O)C1C(=O)C=C(c2ccc(NS(C)(=O)=O)cc2)CC1c1ccco1 (stereo not given) | 14.1 µM (active) | – |
| Cc1ccc(N2CCN(CCC(=O)O)CC2)cc1 | – | 10.7% [at 11.4 µM] (inactive) |
| O=C(N/N=C\c1ccc(Sc2ccccn2)o1)c1cccc(Br)c1 | 2.51 µM (active) | – |
| Clc1ccccc1-c1nc(-c2ccccc2)n[nH]1 | 17.8 µM (active) | – |
| COc1ccc(C(=O)Nc2ccc(NC(=O)c3ccco3)c(Cl)c2)cc1OC | – | -27% (inactive) |
| Nc1ccc(O)c(C(=O)O)c1 | 5.01 µM (active) | – |
| COc1ccc(CNc2ncnc3ccc(-c4ccccc4C#N)cc23)c(OC)c1 | – | -22% (inactive) |
| O=C(NCc1ccccc1)C(c1ccc(F)cc1)N(Cc1ccco1)C(=O)c1ccccn1 (stereo not given) | 4.47 µM (active) | – |
| CCN(C(=S)Nc1ccccc1F)C1CCCCC1 | 3.98 µM (active) | – |
| CN(C)c1ccc(-c2nc(N3CCNCC3)c3ccccc3n2)cc1 | 15.8 µM (active) | – |
| C[C@@H](C(=O)Nc1ccc2ccccc2c1)[C@H]1C[C@]1(C)[C@H](NC(=O)OCc1ccccc1)c1ccccc1 | 1 µM (active) | – |
| Oc1ccc(Cc2cc(Cl)cc(Cl)c2O)cc1Cl | 1.26 µM (active) | – |
| C(=N\Nc1nc(Nc2ccccc2)nc(N2CCOCC2)n1)/c1c[nH]c2ccccc12 | 8.91 µM (active) | – |
| CO[C@H]1COC(=O)CCC[C@H](C)[C@H](OC)COC(=O)C/C=C\[C@@H]1C | – | -23% [at 11.4 µM] (inactive) |
| Cc1sc(=NC(=O)c2ccco2)n(C)c1-c1ccccc1 | 8.91 µM (active) | – |
| COc1ccccc1CN1CCC2(CC1)CCN(S(C)(=O)=O)CC2 | – | -15.7% (inactive) |
| COC(=O)N1CC(=O)N(OC)C1c1ccc(Cl)cc1Cl (stereo not given) | 5.62 µM (active) | – |

| Compound | AC50 | activity, negative = inhibition |
| --- | --- | --- |
| NCCc1nc(-c2nc(C(=O)O)cs2)cs1 | – | -18.8% [at 11.4 µM] (inactive) |
| CC(=NCC(=O)O)c1ccccc1 | – | 0.942% [at 11.4 µM] (inactive) |
| CCOc1cc(/C=N/NC(=O)CNc2cccc(C)c2)ccc1OC(=O)c1ccccc1 | 10 µM (active) | – |
| Cn1c(=O)c2c(n(Cc3ccccc3)c1=O)NC(=O)C2CC(=O)NCc1cccc(Cl)c1 (stereo not given) | – | 13.5% (inactive) |
| Cc1ccc(CSc2nnc(C(F)(F)F)n2Cc2ccc(F)cc2)cc1 | 2.82 µM (active) | – |
| O=C(c1ccco1)N1CCC2(CC1)CN(Cc1cc(C(F)(F)F)cc(C(F)(F)F)c1)C2 | – | -26.9% (inactive) |
| CCOc1cc(-c2noc(N)c2C#N)cc(OCC)c1OCC | 15.8 µM (active) | – |
| N#Cc1c(-c2ccccc2)nc2n(c1=O)CCS2 | 15.8 µM (active) | – |
| CCOC(=O)c1[nH]c2cc(OC)c(OC)cc2c1NC(=O)c1ccc2c(c1)OCO2 | – | 19.5% (inactive) |
| COc1ccc(NC(=O)COC(=O)c2c(-c3ccccc3)noc2C)cc1 | 8.91 µM (active) | – |
| CCOc1cc(/C=N/n2cnnc2)c(Br)cc1O | 10 µM (active) | – |
| Cc1ccc(-c2cc(C(=O)NN=C3CCCC3)c3ccccc3n2)cc1 | 28.2 µM (active) | – |
| c1ccc(CSc2nnc(-c3sccc3-n3cccc3)o2)cc1 | 2 µM (active) | – |
| CC(=O)NC(Cc1ccc(F)cc1)C(=O)O (stereo not given) | inactive | – |
| Cc1nc2sc(C#N)c(N)c2c2c1CCCC2 | 11.2 µM (active) | – |
| COc1ccc2[nH]c3c(c2c1)CN(C)CC3 | – | -22.7% (inactive) |
| CCN(CC(=O)Nc1ccc([N+](=O)[O-])cc1OC)c1ccccc1 | 5.62 µM (active) | – |
| Cc1cc(C)c2nc3c(c([C@H](O)[C@@H]4CCCCN4)c2c1)CC/C3=C/c1ccc(Cl)cc1 | – | -6.83% [at 11.4 µM] (inactive) |
| CC1CCN(C(NC(=O)c2ccco2)C(=O)c2ccccc2)CC1 (stereo not given) | 2 µM (active) | – |
| CN(Cc1ccco1)c1cc(-c2ccccc2C(F)(F)F)ncn1 | 10 µM (active) | – |
| O=C(O)CCCCCNC(=O)c1ccccc1Br | – | -30.4% (inactive) |
| CS(=O)(=O)N1CCC2(CCCN(C(=O)Nc3cccc(C#N)c3)C2)CC1 | – | -5.89% (inactive) |
| O=C(c1ccc(N2CCCCC2)c([N+](=O)[O-])c1)N(Cc1ccccc1)c1ccccn1 | 14.1 µM (active) | – |
